Data on 25 compounds can be found in PubChem BioAssay AID743445 (Broad Institute, 2014).

Hit rate of the full screen: of about 310,000 compounds, about 1,700 (0.55%) were called active. Rule as the data show it: active = inhibition above about 50%; inactive = the rest. This excerpt belongs to a sample that is enriched for actives.

In general, inhibition refers to the change of the read-out against control, counted positive when it falls.

Sequence of Histone-lysine N-methyltransferase NSD2 (Homo sapiens) (O96028 whole entry, looked up): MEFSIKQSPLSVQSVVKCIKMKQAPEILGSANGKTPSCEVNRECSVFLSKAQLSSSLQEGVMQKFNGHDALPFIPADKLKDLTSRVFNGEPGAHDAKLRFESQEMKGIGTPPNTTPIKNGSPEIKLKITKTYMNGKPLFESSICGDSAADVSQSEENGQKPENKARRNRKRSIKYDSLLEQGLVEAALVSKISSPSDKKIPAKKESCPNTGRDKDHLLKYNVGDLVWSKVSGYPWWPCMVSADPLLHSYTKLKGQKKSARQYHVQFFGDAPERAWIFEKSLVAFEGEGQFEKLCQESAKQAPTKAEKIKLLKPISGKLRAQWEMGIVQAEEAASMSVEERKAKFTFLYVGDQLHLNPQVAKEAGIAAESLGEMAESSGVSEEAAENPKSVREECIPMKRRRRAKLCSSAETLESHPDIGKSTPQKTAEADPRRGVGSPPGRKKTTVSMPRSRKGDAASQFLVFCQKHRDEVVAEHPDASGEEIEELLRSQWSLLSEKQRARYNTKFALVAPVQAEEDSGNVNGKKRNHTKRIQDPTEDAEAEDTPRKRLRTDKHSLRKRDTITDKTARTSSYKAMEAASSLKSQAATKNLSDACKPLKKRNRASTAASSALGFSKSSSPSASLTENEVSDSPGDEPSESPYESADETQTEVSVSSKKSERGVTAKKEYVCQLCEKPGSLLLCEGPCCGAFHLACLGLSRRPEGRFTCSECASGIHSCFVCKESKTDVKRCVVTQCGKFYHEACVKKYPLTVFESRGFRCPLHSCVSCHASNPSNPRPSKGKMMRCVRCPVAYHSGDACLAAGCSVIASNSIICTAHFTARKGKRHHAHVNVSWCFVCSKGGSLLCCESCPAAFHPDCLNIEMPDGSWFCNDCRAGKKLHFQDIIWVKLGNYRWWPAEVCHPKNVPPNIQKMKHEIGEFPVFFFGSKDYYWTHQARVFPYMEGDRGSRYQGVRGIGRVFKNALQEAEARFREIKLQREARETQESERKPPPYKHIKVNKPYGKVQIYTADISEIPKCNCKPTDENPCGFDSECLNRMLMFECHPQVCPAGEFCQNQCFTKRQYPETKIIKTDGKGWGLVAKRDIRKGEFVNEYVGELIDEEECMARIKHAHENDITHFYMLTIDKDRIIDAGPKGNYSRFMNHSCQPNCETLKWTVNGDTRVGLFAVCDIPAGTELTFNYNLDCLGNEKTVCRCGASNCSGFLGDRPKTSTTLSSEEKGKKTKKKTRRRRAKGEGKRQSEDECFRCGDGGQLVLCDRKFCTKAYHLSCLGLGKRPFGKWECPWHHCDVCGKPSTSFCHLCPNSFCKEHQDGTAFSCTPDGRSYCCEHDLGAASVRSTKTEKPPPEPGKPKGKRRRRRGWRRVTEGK

This assay addresses Histone-lysine N-methyltransferase NSD2 (Homo sapiens) (UniProt O96028). The assay is described as follows: NSD2 histone methyltransferase inhibitors, primary screen, biochemical, AlphaScreen, single concentration, set 2 (AID 743445). The settings on record: NSD2 peptide methylation, 120 min, at 12.5 µM, stronger effect = higher value.
`O=C1NC(=O)N(c2ccc(F)cc2)C(=O)/C1=C/c1ccc2c(c1)CCCN2Cc1ccccc1`: the inhibition was 16.6% (inactive).
The result for `COc1cccc(N2C(=O)NC(=O)/C(=C\c3ccc([N+](=O)[O-])s3)C2=O)c1` reads 59% (active); that for `O=C1NC(=O)C(CCOc2ccccc2)(CCc2ccccc2)C(=O)N1`, 1.16% (inactive).
The result for `CCC(C)(O)C(=O)OC1C(=O)OC2CC3C(C)=CC(=O)C(O)C3(C)C3C4(O)OCC23C1C(C)C4O` (stereo not given) reads -0.572% (inactive); that for `CC(=CCOc1ccc2ccc(=O)oc2c1)C1=CC(=O)C(C)(C)O1`, 0.448% (inactive); that for `O=C(c1ccccc1)C(O)(CN1CCCCC1)c1ccccc1` (stereo not given), 1.13% (inactive).
The result for `c1cc2c(c(NC3=NCCCS3)c1)CCCC2` reads 8.89% (inactive).
As for `C[C@]12CCCCC1=CC(=O)C1C2CC[C@@]2(C)C1C[C@@H](F)[C@@H]2O` (stereo not given in full), the inhibition is -1.58% (inactive).
The result for `Cc1c(C(=O)O)cccc1-n1c(C)cc(/C=C2\C(=O)NC(=O)N(c3ccc4c(c3)OCO4)C2=O)c1C` reads 65.9% (active); that for `Cc1cc(N2C(=O)C3CCCN3C2c2ccc(Cl)c(Cl)c2)no1` (stereo not given), 84.4% (active).
Under `CCN1C(=O)NC(=O)C2(CCCC2)C1=O` stands 27.8% (inactive).
Under `O=C1NC(=O)C(Cc2ccccc2)C(=O)N1` stands -1.35% (inactive).
For the compound `O=P(OC1=CCCCC1)(c1ccccc1)c1ccccc1`, the inhibition was 1.12% (inactive).
Under `CC(=O)C1(O)CCC2C3CCC4=C(Cl)C(=O)CCC4(C)C3CCC21C` (stereo not given) stands -5.24% (inactive); under `O=c1c2ccccc2nc(CBr)n1-c1ccc(Cl)cc1`, -1.22% (inactive).
The result for `CC(=O)OC1C2(CC3N4C(=O)C5(CO)SSC4(CC31O)C(=O)N5C)OC(C)C(C)(C)C2=O` (stereo not given) reads 133% (active); that for `CO[C@H]([C@H](C)/C=C/N(C)C=O)[C@@H](C)C(=O)CC[C@H](C)[C@H](O)[C@H](C)[C@H]1OC(=O)/C=C/C(C)=C/[C@H](O)[C@H](OC)C[C@@H]2C=CC[C@@H](C[C@H](OC)[C@@]3(CO3)[C@@H](OC)C[C@@H](OC)[C@@H]1C)O2`, -2.92% (inactive); that for `Cc1ccccc1N1C(=O)NC(=O)/C(=C\c2cc(C)n(C)c2C)C1=O`, 5.19% (inactive).
Under `COc1cccc(N2C(=O)NC(=O)/C(=C\c3cn(C)c4ccccc34)C2=O)c1` stands 1.25% (inactive); under `COc1ccc(CN2C(=O)NC(=O)/C(=C\c3ccc(OC)c(OC)c3OC)C2=O)cc1`, 1.88% (inactive).
With `O=c1c2ccccc2[nH]c(=S)n1-c1cccc(Cl)c1`, the inhibition is -7.59% (inactive).
The result for `O=C1NC(=O)N(c2ccccc2)C(=O)/C1=C/c1ccc([N+](=O)[O-])s1` reads 73.4% (active); that for `Cc1cc(/C=C2/C(=O)NC(=O)N(Cc3ccco3)C2=O)c(C)n1-c1ccc(C(=O)O)cc1`, 36.8% (inactive).
The result for `CC12CCC(O)CC1CCC1C2CCC2(C)C(C(=O)CC(O)C(F)(F)F)CCC12` (stereo not given) reads -0.54% (inactive).
The result for `COc1ccc(C2C=C(C)Oc3c2c(=O)oc2ccccc32)cc1OC` (stereo not given) reads 1.06% (inactive).
